Shown are actives, neighbours in structure and some others; about 19% of the full set was active somewhere.
TDP1 inh = qHTS Assay for Inhibitors of Tyrosyl-DNA Phosphodiesterase (TDP1) | Tyrosyl-DNA phosphodiesterase 1 (Homo sapiens), Q9NUW8 | Potency, µM (top dose mostly 130 µM), hits mostly inhibitors | actives 0.28% (n = 350,000) | recombinant TDP1, AlphaScreen DNA substrate cleavage; note: nearly all actives have a fitted effect of over 40% in size
Target sequence (Q9NUW8 whole entry, looked up): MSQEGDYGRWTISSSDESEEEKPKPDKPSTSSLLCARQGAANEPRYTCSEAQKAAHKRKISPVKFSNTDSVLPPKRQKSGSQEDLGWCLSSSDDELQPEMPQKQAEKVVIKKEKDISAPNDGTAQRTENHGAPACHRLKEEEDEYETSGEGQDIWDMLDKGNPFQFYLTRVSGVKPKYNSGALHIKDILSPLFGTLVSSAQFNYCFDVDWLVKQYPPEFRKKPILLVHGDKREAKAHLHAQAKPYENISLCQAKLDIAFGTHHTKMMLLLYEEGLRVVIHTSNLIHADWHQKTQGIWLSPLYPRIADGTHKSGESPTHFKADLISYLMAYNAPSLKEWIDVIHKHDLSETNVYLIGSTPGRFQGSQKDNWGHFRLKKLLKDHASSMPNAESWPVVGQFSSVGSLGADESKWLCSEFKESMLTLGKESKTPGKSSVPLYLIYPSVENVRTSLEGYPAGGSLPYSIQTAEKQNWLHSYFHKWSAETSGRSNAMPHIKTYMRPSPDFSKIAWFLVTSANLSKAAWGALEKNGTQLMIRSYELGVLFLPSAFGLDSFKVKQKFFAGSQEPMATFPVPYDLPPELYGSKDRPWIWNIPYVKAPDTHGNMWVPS
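Compounds were preincubated with Tdp1 (1 nM final) for 15 min at room temperature before substrate (15 nM final) started a 5 min reaction; beads (10 ug/ml final) were then added for 10 min before AlphaScreen detection.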
RORgamma inh = qHTS for inhibitors of ROR gamma transcriptional activity; actives 5.4% (n = 310,000); Drosophila S2 Gal4-RORgamma UAS-luciferase reporter, 20 h; Potency, µM (series often up to 53.6 µM), most hits filed as inhibitors; Nuclear receptor ROR-gamma (Mus musculus), P51450; note: nearly all actives have a fitted effect of over 60% in size
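Luciferase reporter read in Schneider cells carrying Gal4-RORγ (mouse) and UAS-Photinus luciferase; cells given compound 1 h before 700 uM copper sulfate induction, then incubated 20 h at ambient temperature.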
TDP1 cell noCPT = qHTS for Inhibitors of human tyrosyl-DNA phosphodiesterase 1 (TDP1): qHTS in cells in absence of CPT; DT40 Tdp1-/- hTDP1 cells, no CPT, ATP luminescence, 48 h; Potency, µM (highest dose often 46.2 µM), hits mostly inhibitors; actives 15% (n = 420,000); AID 686978, 2013; note: nearly all actives have a fitted effect of over 55% in size
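Stably hTDP1-transfected Tdp1-null chicken DT40 cells were treated with library compounds minus camptothecin and grown for at least 48 hr at 37 °C, after which cellular ATP was quantified by luminescence.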
Gal4-VP16 FLuc = VP16 counterscreen qHTS for inhibitors of ROR gamma transcriptional activity; Drosophila S2 Gal4-VP16 UAS-luciferase, luminescence, 20 h; Potency, µM (highest dose often 53.6 µM), usual class: inhibitors; actives 3.5% (n = 310,000); AID 2546, 2010;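 note: Gal4-VP16 expression switched on by copper sulfate through the metallothionein promoter; nearly all actives have a fitted effect of over 50% in size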
DT40 TDP1 CPT = qHTS for Inhibitors of human tyrosyl-DNA phosphodiesterase 1 (TDP1): qHTS in cells in presence of CPT; chicken DT40 Tdp1-/-;hTDP1 cells + 20 nM CPT, ATP luminescence, 48 h; Potency, µM (titrated, usually from 46.2 µM), hits mostly inhibitors; actives 12% (n = 420,000); AID 686979, 2013; note: nearly all actives have a fitted effect of over 55% in size
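Chicken DT40 Tdp1-/- cells stably complemented with human TDP1 were seeded at 400 cells/well in medium containing 20 nM camptothecin, exposed to pin-transferred compounds, and grown at 37 °C for at least 48 hr. Viability was read as ATP luminescence.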
A number is an active result; [ ] = dose if it differs, or a comment. Calls come from the whole dose curve; as a rule, active = well fitted curve in the direction sought with a large enough effect; inconclusive = small, poorly fitted or top-dose-only effect, or another doubt; inactive = no such curve, though single readings can be large; an effect the other way counts as inactive or inconclusive.

Results for Cc1cccc(-c2c(NC(=O)c3ccco3)oc3c(C)cccc3c2=O)c1 ?
TDP1 inh: inactive; RORgamma inh: inactive; TDP1 cell noCPT: 25.9µM; Gal4-VP16 FLuc: inactive; DT40 TDP1 CPT: inconclusive

How did Cc1cc(C)cc(NC(=O)COC(=O)Cc2ccccc2F)c1 do in these assays?
TDP1 inh: inactive; TDP1 cell noCPT: inactive; DT40 TDP1 CPT: inactive

What do the screens show for `COc1cccc(CNC(=O)Cc2c(C(=O)O)c(C)cn2C)c1`?
TDP1 inh: inactive; TDP1 cell noCPT: inactive; DT40 TDP1 CPT: inactive

Results for CCN(CC(=O)Nc1c(F)cccc1F)C(=O)c1ccc(Cl)c(S(=O)(=O)N2CCCC2)c1 ?
TDP1 inh: inactive; TDP1 cell noCPT: inactive; DT40 TDP1 CPT: inactive

Results for COc1ccc(S(=O)(=O)NCc2ccc(C)cc2)cc1 ?
TDP1 inh: inactive; RORgamma inh: inactive; TDP1 cell noCPT: inconclusive; Gal4-VP16 FLuc: inactive; DT40 TDP1 CPT: inactive

How did CCN(CC)S(=O)(=O)c1ccc(N/N=C/c2cccnc2)nc1 do in these assays?
TDP1 inh: inactive; RORgamma inh: inactive; TDP1 cell noCPT: inactive; Gal4-VP16 FLuc: inactive; DT40 TDP1 CPT: inactive

What do the screens show for `CC1=C(C(=O)N2CCOCC2)CC(CC(=O)NC2CC2)C(=O)N1Cc1ccc(C(C)(C)C)cc1` (configuration not stated)?
TDP1 cell noCPT: inactive; DT40 TDP1 CPT: inactive

Results for CCN(CC(=O)Nc1ccc(NC(C)=O)cc1)C(=O)c1ccc(N(C)S(=O)(=O)c2ccc(C)cc2)cc1 ?
TDP1 cell noCPT: inconclusive; DT40 TDP1 CPT: 26µM

Results for CC(NC(=O)COC(=O)Cc1cccs1)c1ccc(F)cc1 (configuration not stated) ?
TDP1 cell noCPT: inactive; DT40 TDP1 CPT: inactive

How did CCOc1ccc(/C=N/NC(=O)c2ccccc2C)cc1CN1CC2CC(C1)c1cccc(=O)n1C2 (configuration not stated) do in these assays?
TDP1 inh: inactive; TDP1 cell noCPT: 23µM; DT40 TDP1 CPT: inconclusive

Results for CC(=O)N1N=C(c2ccccc2O)OC1(C)CC(=O)Nc1ccccc1 (configuration not stated) ?
TDP1 inh: inactive; RORgamma inh: inactive[10 µM]; TDP1 cell noCPT: inactive; Gal4-VP16 FLuc: inactive; DT40 TDP1 CPT: inactive

Results for Cc1csc(NC(=O)c2sc3nc(-c4cccs4)ccc3c2N)n1 ?
TDP1 inh: inactive; RORgamma inh: inactive; TDP1 cell noCPT: 25µM; Gal4-VP16 FLuc: inactive; DT40 TDP1 CPT: inconclusive

What do the screens show for `CC1=CC(c2ccc(Cl)cc2)n2ncnc2N1` (configuration not stated)?
TDP1 cell noCPT: inactive; DT40 TDP1 CPT: inactive

Results for Cc1ccc(C(=O)Nc2ccc(Br)c(C(F)(F)F)c2)cc1 ?
TDP1 inh: inactive; RORgamma inh: inactive; TDP1 cell noCPT: 23.1µM; Gal4-VP16 FLuc: inconclusive; DT40 TDP1 CPT: inconclusive

How did COc1ccc(CC(=O)Nc2ccc(-c3cn4ccc(C)cc4n3)cc2)cc1 do in these assays?
TDP1 inh: inactive; RORgamma inh: inconclusive; TDP1 cell noCPT: 5.2µM; Gal4-VP16 FLuc: inconclusive; DT40 TDP1 CPT: 5.8µM

Results for Cn1c(SCC(=O)OC2CCCCC2)nnc1-c1ccc2c(c1)OCO2 ?
TDP1 inh: inactive; RORgamma inh: inactive; TDP1 cell noCPT: inactive; Gal4-VP16 FLuc: inactive; DT40 TDP1 CPT: inactive

How did CCCC(=O)Nc1ccccc1NC(C)=O do in these assays?
TDP1 inh: inactive; RORgamma inh: inactive; TDP1 cell noCPT: inactive; Gal4-VP16 FLuc: inactive; DT40 TDP1 CPT: inactive

What do the screens show for `O=C(COc1cc(Cl)c(Cl)cc1Cl)NC(=O)Nc1ccc2c(c1)OCCO2`?
TDP1 inh: inactive; RORgamma inh: inactive[10 µM]; TDP1 cell noCPT: inconclusive; Gal4-VP16 FLuc: inactive; DT40 TDP1 CPT: inconclusive

What do the screens show for `COc1ccc(Nc2nnc(-c3ccc(N4CCOCC4)c([N+](=O)[O-])c3)c3ccccc23)cc1`?
TDP1 inh: inactive; RORgamma inh: inactive; TDP1 cell noCPT: 23µM; Gal4-VP16 FLuc: inactive; DT40 TDP1 CPT: 23µM

Results for Cc1ccc(NS(=O)(=O)c2c(C)nc3sccn3c2=O)cc1 ?
RORgamma inh: inactive; TDP1 cell noCPT: inactive; Gal4-VP16 FLuc: inactive; DT40 TDP1 CPT: inconclusive

What do the screens show for `C[C@H](NC(=O)c1nc[nH]c1C(=O)NC(c1ccccc1)c1ccccc1)C(=O)OC(C)(C)C`?
TDP1 inh: inactive; RORgamma inh: 2.5µM; TDP1 cell noCPT: inconclusive; Gal4-VP16 FLuc: 4.5µM; DT40 TDP1 CPT: inactive

Results for O=[N+]([O-])CC(c1ccc(F)cc1)c1c[nH]c2ccccc12 (configuration not stated) ?
RORgamma inh: inactive; TDP1 cell noCPT: 6.51µM; Gal4-VP16 FLuc: inactive; DT40 TDP1 CPT: 7.31µM

Results for c1ccc2c(c1)c1c(c3ccccc32)CN2CCCC2C1 (configuration not stated) ?
TDP1 cell noCPT: 8.2µM; DT40 TDP1 CPT: 5.17µM

Results for Cc1ccccc1Nc1nc(N)nc(CSc2nc3ccccc3s2)n1 ?
TDP1 inh: inactive; RORgamma inh: inconclusive; TDP1 cell noCPT: inconclusive; Gal4-VP16 FLuc: inactive; DT40 TDP1 CPT: inconclusive

What do the screens show for `Cc1ccc(-c2noc(-c3cc4ccccc4oc3=O)n2)cc1`?
TDP1 inh: inactive; RORgamma inh: inactive; TDP1 cell noCPT: inactive; Gal4-VP16 FLuc: inactive; DT40 TDP1 CPT: inactive

What do the screens show for `COc1cc(CNc2ccc(CNc3ncn[nH]3)cc2)ccc1OCC(=O)NC(C)(C)C`?
TDP1 inh: inactive; RORgamma inh: inactive; TDP1 cell noCPT: 16µM; Gal4-VP16 FLuc: inactive; DT40 TDP1 CPT: inconclusive

Results for CCc1nc(SCC(=O)Nc2ccc(N(C)C)cc2)c2ccccc2n1 ?
RORgamma inh: inactive; TDP1 cell noCPT: 15µM; Gal4-VP16 FLuc: inactive; DT40 TDP1 CPT: inconclusive

What do the screens show for `Cc1ccc(NC(=O)Cn2cc3c(n2)CCCC3)c(C)c1`?
TDP1 inh: inactive; TDP1 cell noCPT: inactive; DT40 TDP1 CPT: inactive

What do the screens show for `Cc1nc2c3cc(F)ccc3n(CCN3CCCCC3)c2s1`?
TDP1 inh: inactive; RORgamma inh: inactive; TDP1 cell noCPT: 7.3µM; Gal4-VP16 FLuc: inactive; DT40 TDP1 CPT: 6.5µM

How did CCCCN(C)C(=O)c1cc2cc3ccc(OC)cc3nc2o1 do in these assays?
RORgamma inh: inactive; TDP1 cell noCPT: inactive; Gal4-VP16 FLuc: inactive; DT40 TDP1 CPT: inactive

Results for CCC(c1nnnn1-c1ccc2c(c1)OCCO2)N1CCN(c2ncccc2C(F)(F)F)CC1 (configuration not stated) ?
TDP1 cell noCPT: 18.4µM; DT40 TDP1 CPT: inconclusive

How did COc1ccccc1N1CCN(C(c2ccc(Cl)cc2)c2nnc(-c3cccc(F)c3)o2)CC1 (configuration not stated) do in these assays?
TDP1 inh: inactive; TDP1 cell noCPT: inconclusive; DT40 TDP1 CPT: inconclusive

How did Cc1cccc(N2CCN(C(=O)c3ccc4c(c3)OCCO4)CC2)c1C do in these assays?
TDP1 inh: inactive; RORgamma inh: inactive; TDP1 cell noCPT: inconclusive; Gal4-VP16 FLuc: inactive; DT40 TDP1 CPT: inconclusive

Source: PubChem
